# PubChem BioAssay
# Active and inactive are the calls of the source.
# Tests used:
# [1] = tested on: Plasmodium falciparum Sir2 (PF13_0152, Sir2A); test: Plasmodium falciparum Sir2A binding compounds – biochemical, small-molecule microarray, 635 nm fluorescence, primary screen (AID 1098); conditions: fluorescence 635 nm, higher = more signal;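 note: score merges spot fluorescence intensity with its signal-to-noise ratio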
# [2] = probe aDKK1 binding to arrayed compounds – biochemical, biotinylated probe, 635/667 nm fluorescence, primary screen (AID 1099); conditions: small-molecule microarray, higher = more signal;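 note: score merges 667nm spot fluorescence with signal to noise across triplicate slides; reference of the scale not given here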
# [3] = probe aCHRDL2 binding to arrayed compounds – biochemical, biotinylated probe, 635/667 nm fluorescence, primary screen (AID 1100); conditions: small-molecule microarray, higher = more signal
# [4] = change in splice reporter luminescence, either direction, cell-based, HEK293, spliceosome inhibition project, primary screen (AID 1101); conditions: HEK293 splicing luciferase reporter, 24 h, higher = more signal, called active from +8 up or from −8 down;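 note: HEK293 cells carrying a splicing-competent luciferase reporter gene; test concentration not given here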
# [5] = target: Fibroblast growth factor 10 (Homo sapiens) (UniProt O15520); test: compounds binding fibroblast growth factor 10 – biochemical, small-molecule microarray, 635 nm fluorescence, primary screen (AID 1102); conditions: FGF10 binding, fluorescence 635 nm, higher = more signal
# [6] = tested on: glycogen synthase kinase-3 (GSK3A per assay name; protocol says GSK3B); test: compounds binding glycogen synthase kinase-3 – biochemical, small-molecule microarray, 635 nm fluorescence, GSK3A, primary screen (AID 1103); conditions: fluorescence 635 nm, higher = more signal; note: the record names both GSK3A and GSK3B
# [7] = target: Epidermal growth factor receptor (Homo sapiens) (UniProt P00533); test: compounds binding epidermal growth factor receptor – biochemical, small-molecule microarray, 635 nm fluorescence, primary screen (AID 1104); conditions: EGFR binding, higher = more signal;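 note: score merges 667 nm emission intensity with spot signal to noise over triplicate slides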
# [8] = target: Follistatin-related protein 3 (Homo sapiens) (UniProt O95633); test: compounds binding follistatin-related protein 3 – biochemical, small-molecule microarray, 635 nm fluorescence, primary screen (AID 1105); conditions: FSTL3 binding, higher = more signal;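 note: score merges emission near 667 nm and signal to noise per printed spot across three slides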
# [9] = target: Dickkopf-related protein 1 (Homo sapiens) (UniProt O94907); test: small molecules binding DKK1 protein – biochemical, small-molecule microarray, 635 nm fluorescence scan, primary screen (AID 1106); conditions: higher = more signal;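 note: score merges emission near 667 nm with signal to noise over three replicate slides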
# [10] = tested on: Inhibin beta A chain (activin A); test: small molecules binding activin A – biochemical, small-molecule microarray, 635 nm fluorescence scan, primary screen (AID 1107); conditions: INHBA, higher = more signal;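 note: mouse activin A protein probed at 4.33 µg/mL on printed slides; score merges bound-protein fluorescence near 667 nm with spot signal-to-noise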
# Epidermal growth factor receptor (Homo sapiens), sequence (P00533 whole entry, looked up): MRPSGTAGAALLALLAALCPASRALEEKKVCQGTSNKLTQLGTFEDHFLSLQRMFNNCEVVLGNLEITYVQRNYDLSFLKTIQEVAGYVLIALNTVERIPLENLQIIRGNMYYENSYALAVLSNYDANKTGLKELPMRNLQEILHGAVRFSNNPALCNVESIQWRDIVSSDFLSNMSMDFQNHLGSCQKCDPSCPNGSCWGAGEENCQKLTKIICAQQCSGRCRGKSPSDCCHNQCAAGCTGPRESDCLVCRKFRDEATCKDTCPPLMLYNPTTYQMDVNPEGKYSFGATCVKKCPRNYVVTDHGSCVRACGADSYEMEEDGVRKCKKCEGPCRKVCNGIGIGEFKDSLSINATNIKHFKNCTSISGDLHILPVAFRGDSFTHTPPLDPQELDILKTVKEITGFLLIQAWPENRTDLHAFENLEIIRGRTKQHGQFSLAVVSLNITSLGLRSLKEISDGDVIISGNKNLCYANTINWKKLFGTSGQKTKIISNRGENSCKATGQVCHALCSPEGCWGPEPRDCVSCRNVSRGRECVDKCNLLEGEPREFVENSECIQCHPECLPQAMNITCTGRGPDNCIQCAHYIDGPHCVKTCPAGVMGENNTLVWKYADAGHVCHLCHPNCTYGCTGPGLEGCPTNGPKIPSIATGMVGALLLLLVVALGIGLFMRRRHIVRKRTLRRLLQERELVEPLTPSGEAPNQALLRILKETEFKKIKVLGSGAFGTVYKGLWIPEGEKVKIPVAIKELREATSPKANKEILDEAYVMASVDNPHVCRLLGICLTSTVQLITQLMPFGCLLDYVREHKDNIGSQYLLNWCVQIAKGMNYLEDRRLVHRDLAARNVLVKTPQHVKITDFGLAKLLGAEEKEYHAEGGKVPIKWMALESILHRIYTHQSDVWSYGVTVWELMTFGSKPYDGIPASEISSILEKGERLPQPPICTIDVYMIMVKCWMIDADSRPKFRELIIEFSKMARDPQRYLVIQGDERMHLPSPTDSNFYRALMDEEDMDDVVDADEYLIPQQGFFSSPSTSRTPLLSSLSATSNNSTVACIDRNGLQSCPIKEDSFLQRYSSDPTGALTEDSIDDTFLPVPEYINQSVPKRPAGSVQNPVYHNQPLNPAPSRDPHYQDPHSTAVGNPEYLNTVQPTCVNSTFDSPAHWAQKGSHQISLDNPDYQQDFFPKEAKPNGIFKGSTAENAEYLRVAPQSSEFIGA
# Dickkopf-related protein 1 (Homo sapiens), sequence (O94907 whole entry, looked up): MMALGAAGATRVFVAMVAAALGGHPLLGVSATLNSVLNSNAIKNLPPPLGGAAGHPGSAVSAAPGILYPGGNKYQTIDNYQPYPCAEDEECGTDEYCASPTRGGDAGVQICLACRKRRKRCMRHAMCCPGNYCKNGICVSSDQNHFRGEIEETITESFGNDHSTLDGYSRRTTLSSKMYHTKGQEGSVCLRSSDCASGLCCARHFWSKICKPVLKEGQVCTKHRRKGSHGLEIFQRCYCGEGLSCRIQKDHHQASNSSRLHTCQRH
# Fibroblast growth factor 10 (Homo sapiens), sequence (O15520 whole entry, looked up): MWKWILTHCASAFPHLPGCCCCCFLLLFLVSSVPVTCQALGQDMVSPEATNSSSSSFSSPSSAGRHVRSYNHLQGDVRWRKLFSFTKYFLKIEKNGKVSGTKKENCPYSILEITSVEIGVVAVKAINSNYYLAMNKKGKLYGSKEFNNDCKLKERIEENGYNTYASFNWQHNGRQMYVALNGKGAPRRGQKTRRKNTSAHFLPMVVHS
# Follistatin-related protein 3 (Homo sapiens), sequence (O95633 whole entry, looked up): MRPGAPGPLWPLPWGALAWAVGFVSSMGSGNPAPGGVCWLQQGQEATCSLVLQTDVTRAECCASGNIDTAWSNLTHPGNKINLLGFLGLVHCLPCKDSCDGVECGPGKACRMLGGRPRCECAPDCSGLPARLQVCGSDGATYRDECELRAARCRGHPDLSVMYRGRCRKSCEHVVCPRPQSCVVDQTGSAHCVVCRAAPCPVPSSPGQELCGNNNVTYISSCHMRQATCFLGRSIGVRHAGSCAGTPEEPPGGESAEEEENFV
Compound,composite z-score [1],composite z-score [2],composite z-score [3],z-score [4],composite z-score [5],composite z-score [6],composite z-score [7],composite z-score [8],composite z-score [9],composite z-score [10]
COC(=O)CC=C[C@@H](C)[C@@H](C=NOC(C)CN1CCCc2nc(C)c(C)cc21)NS(=O)(=O)c1ccc(C)cc1 (stereo not given in full),0.268,0.219,-0.296,0.218 (inactive),0.65,0.793,0.568,1.01,0.829,0.932
CCOC(=O)[C@H](CC(C)C)NC(=O)CCC1CC(OC(=O)NCc2ccc3c(c2)OCO3)CC2(CCCC(COC(=O)NCCOc3ccccc3)O2)O1 (stereo not given in full),0.543,0.0931,-0.537,-0.149 (inactive),0.866,0.994,0.224,1.22,0.826,0.267
CCc1cc2c(nc1CC)CCN(CCC(C)=NOC(C)CN1CCCCc3nc(C)c(C)cc31)C2 (stereo not given),0.526,-0.0521,-0.215,-0.242 (inactive),0.628,1.25,0.81,1.19,0.841,1.31
CCOC(=O)NN=C1C[C@@H](O)[C@@H](O)[C@@H]2[C@@H]3C(=O)N(c4ccc(F)cc4F)C(=O)[C@@H]3CC[C@H]12,-0.304,-0.349,-0.626,-1.43 (inactive),0.158,0.544,0.742,0.438,0.871,0.0584
CC(C)CON=C1C[C@@H](O)[C@@H](O)[C@@H]2[C@@H]3C(=O)N(Cc4ccccc4)C(=O)[C@@H]3CC[C@H]12,0.296,-0.373,-0.583,-1.59 (inactive),0.415,0.314,0.553,0.538,0.373,-0.204
CON=C[C@@H](OC)[C@H](C)C=CCC(=O)OC,-0.387,-0.171,-0.165,-0.165 (inactive),-0.135,-0.115,0.327,-0.23,-0.067,0.892
COC(=O)CC=C[C@@H](C)[C@@H](C=NOC[C@@H](O)[C@H]1O[C@@H]2OC(C)(C)O[C@@H]2[C@H]1O)OC,0.42,-0.0276,-0.673,-0.123 (inactive),0.247,0.589,0.496,0.115,0.56,-0.16
CC(CCC(=O)OC[C@H]1O[C@H](C#Cc2ccccc2)C=C[C@@H]1Oc1ccc(C)cc1)=NO[C@H](C)c1cn([C@@H]2COC[C@H]2O)nn1,0.261,-0.2,-0.383,-1.45 (inactive),0.162,-0.267,0.238,0.22,0.285,0.203
COc1cccc([C@H]2Oc3ccc(OC)cc3C(=NOCC[C@@H]3C=C[C@H](OC(C)=O)[C@@H](COC(C)=O)O3)[C@@H]2O)c1,1.21,0.0266,-0.153,-0.019 (inactive),0.696,0.321,0.274,0.795,0.718,0.842
CCCCOC(OCCCC)C(O)CSc1ccc2ccccc2c1 (stereo not given),0.302,0.166,-0.392,-0.0185 (inactive),0.379,0.68,0.549,0.589,0.486,0.251
O=C1[C@H]2CCn3c(=O)n(Cc4cc5c(cc4Cl)OCO5)c(=O)n3[C@H]2[C@H](O)[C@@H]2O[C@H]12,0.652,-0.374,-0.604,0.726 (inactive),-0.41,-0.734,0.413,-0.0989,0.552,0.73
O=C1CCCC=C1C(O)COCc1ccccc1 (stereo not given),0.179,-0.32,-0.344,-0.0937 (inactive),-0.146,-1.62,-0.137,-0.171,-0.126,0.53
CON=C(C)CCN1CCCc2nc(C)c(C)cc21,0.858,-0.117,-0.429,0.205 (inactive),0.423,0.897,0.695,0.68,0.847,0.912
CC(=O)OC[C@H]1O[C@H](CC=NO[C@@H](C)c2cc(-c3c(C)cc(C)cc3C)no2)C=C[C@@H]1OC(C)=O,-0.229,-0.341,0.0256,0.708 (inactive),-0.151,-0.55,0.0164,-0.037,-0.0281,0.363
CCCNC(=O)OC[C@H]1O[C@H](CCON=C2C[C@@H](O)[C@@H](O)[C@@H]3[C@@H]4C(=O)N(CC)C(=O)[C@@H]4CC[C@@H]23)C=C[C@@H]1Oc1ccc(OC)cc1,0.874,-0.04,-0.39,0.264 (inactive),0.55,1.05,0.611,1.07,1.35,0.157
O=C1CCCC=C1C(O)C1CCCCC1 (stereo not given),-0.895,-0.214,-0.476,0.301 (inactive),0.42,-0.0973,0.309,0.324,0.165,0.615
CC(C)CN1CCc2nc(-c3ccccc3)c3c(c2C1)CO[C@@H](C)C3,0.639,0.264,-0.291,0.185 (inactive),0.929,1.16,0.383,1.05,0.512,0.0576

Compound,composite z-score [1],composite z-score [2],composite z-score [3],z-score [4],composite z-score [5],composite z-score [6],composite z-score [7],composite z-score [8],composite z-score [9],composite z-score [10]
COC(=O)[C@@H]1CC[C@H](C)[C@@H](c2ccc(C)cc2)N1C(=O)c1ccc(C=NOC[C@@H](O)[C@H]2O[C@@H]3OC(C)(C)O[C@@H]3[C@H]2O)cc1,0.402,0.0861,-0.357,0.569 (inactive),0.696,0.479,0.54,0.543,0.595,0.101
O=C1[C@H]2[C@H]3[C@H](O)[C@H](O)CC(=NO[C@@H]4O[C@H](CO)[C@@H](O)[C@H](O)[C@H]4O)[C@@H]3CC[C@H]2C(=O)N1C1CCCCC1,0.203,-0.275,-0.458,-0.155 (inactive),0.57,0.607,0.46,0.542,0.353,-0.224
C#CCCCON=C1C[C@@H](O)[C@@H](O)[C@@H]2[C@@H]3C(=O)N(C[C@@H]4CCCO4)C(=O)[C@@H]3CC[C@H]12,0.407,-0.201,-0.346,0.44 (inactive),0.331,0.444,0.451,0.457,0.481,-0.0374
CC(C)[C@@H](OCc1ccccc1)[C@H](C)C=NO[C@H](C)c1cn([C@@H]2COC[C@H]2O)nn1,0.385,-0.492,-0.511,0.0201 (inactive),0.457,1.08,0.556,0.448,0.0939,-1.31
CCOC(=O)[C@H](Cc1ccccc1)NC(=O)CCC1CC(OC(=O)NCc2ccc3c(c2)OCO3)CC2(CCCC(COC(=O)NCCOc3ccccc3)O2)O1 (stereo not given in full),0.653,-0.388,-0.704,-1.13 (inactive),0.881,1.1,0.628,1.31,1.16,-0.0859
CCc1cc2c(nc1CC)CCN(CCC(C)=NOCC[C@@H]1C=C[C@H](OC(C)=O)[C@@H](COC(C)=O)O1)C2,1.05,0.0092,0.343,0.192 (inactive),-0.0488,0.459,0.789,0.332,0.301,1.29
O=C1[C@H]2[C@H]3[C@H](O)[C@H](O)CC(=NOC[C@@H](O)COCc4ccco4)[C@@H]3CC[C@H]2C(=O)N1Cc1ccc2c(c1)OCO2,0.867,-0.387,-1.42,-0.119 (inactive),-0.454,1.3,1.15,0.9,1.47,0.506
COc1ccc(COC(=O)NN=C2C[C@@H](O)[C@@H](O)[C@@H]3[C@@H]4C(=O)N(C[C@@H]5CCCO5)C(=O)[C@@H]4CC[C@@H]23)cc1,1.06,-0.288,-0.241,-0.00678 (inactive),1.01,0.0003,-0.127,-0.139,0.0237,0.203
CCOC(=O)[C@H](Cc1ccccc1)NC(=O)CCC1CC(OC(=O)NCc2cccc3ccccc23)CC2(CCCC(COC(=O)NCCc3ccc(Cl)cc3)O2)O1 (stereo not given in full),0.519,-0.217,-0.603,-0.84 (inactive),0.718,0.24,0.104,0.588,0.621,0.145
C=C(C)C(=O)OC[C@H]1CN2[C@@H](CC[C@@H](C)[C@@H]2c2ccc(Br)cc2)C(=O)O1,0.789,-0.366,-0.264,-0.286 (inactive),0.261,0.179,0.135,-0.214,0.302,1.26
CC(C)=CCCC(C)=CCON=C1C[C@@H](O)[C@@H](O)[C@@H]2[C@@H]3C(=O)N([C@@H](C)c4ccccc4)C(=O)[C@@H]3CC[C@@H]12,0.277,-0.213,-0.572,-0.168 (inactive),0.461,0.598,0.407,0.319,0.134,0.521
CO[C@H]1C[C@@H]2C[C@H](O)CC(CC(=O)O[C@@H](C=CCC(C)C)C[C@@H]3CC[C@H](C)[C@@H](C1)O3)O2,1.02,-0.205,-0.594,-0.278 (inactive),0.682,1.29,0.595,0.808,1.13,0.0531
CCOC(=O)[C@H](CC(C)C)NC(=O)CCC1CC(OC(=O)NCc2ccc3c(c2)OCO3)CC2(CCCC(COC(=O)NCCC(C)C)O2)O1 (stereo not given in full),0.0402,-0.494,-0.36,-0.748 (inactive),0.136,-0.322,0.0946,0.115,0.0586,0.16
CC(=O)OC[C@H]1O[C@@H](ON=C(C)CCC(=O)OC[C@H]2O[C@H](C#Cc3ccccc3)C=C[C@@H]2Oc2ccc(C)cc2)[C@H](OC(C)=O)[C@@H](OC(C)=O)[C@@H]1OC(C)=O,0.888,-0.148,-0.561,-0.188 (inactive),0.782,1.11,0.603,0.786,0.911,-0.0231
CC(CCN1CCc2nc(-c3ccccc3)c(-c3ccccc3)cc2C1)=NO[C@@H](C)c1cc(-c2c(C)cc(C)cc2C)no1,0.655,-0.0029,0.77,-1.56 (inactive),-0.567,-0.725,-0.345,-0.601,-0.524,0.5
CC(C)(C)N1C(=O)[C@H]2[C@H]3[C@H](O)[C@H](O)CC(=NNC(=O)OCc4ccccc4)[C@@H]3CC[C@H]2C1=O,-0.106,-0.348,-0.518,0.305 (inactive),0.487,0.554,0.251,0.376,0.455,-0.337
COc1ccc(COC(=O)NN=C2C[C@@H](O)[C@@H](O)[C@@H]3[C@@H]4C(=O)N(Cc5ccc6c(c5)OCO6)C(=O)[C@@H]4CC[C@H]23)cc1,-0.218,1.16,1.41,0.491 (inactive),-0.67,-0.104,-0.953,-0.152,-1.03,0.991
